Experimental data published in PubChem BioAssay (NCI).
Compounds without any hit were thinned out: in the full panel of roughly 79,000, 15% have a hit. Values without a mark were called inactive. Activity calls are given as the source filed them. Cut-off read from the data, not from the text of the source: active = growth inhibition above about 70%; inactive = the rest.

Assays:
[1] = NCI Yeast Anticancer Drug Screen. Data for the rad50 strain (AID 155);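 note: 0% = growth of vehicle-only cultures of the same strain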; conditions: S. cerevisiae rad50 strain growth inhibition, hits give high values
Outline: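 Compounds were tested on a yeast strain with an engineered DNA damage repair alteration; the reported value is growth inhibition normalised to vehicle treatment.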

[2] = NCI Yeast Anticancer Drug Screen. Data for the mec2-1 strain (AID 157); conditions: S. cerevisiae mec2-1 strain, hits give high values
Outline: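 Strain: mec2-1 (DNA repair/cell cycle alteration). Compound exposure, then growth measured; inhibition expressed relative to vehicle.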

[3] = NCI Yeast Anticancer Drug Screen. Data for the sgs1 mgt1 strain (AID 161);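 note: 0% = growth of cultures given vehicle only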; conditions: S. cerevisiae sgs1 mgt1 strain, hits give high values
Outline: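 Read-out: growth inhibition vs vehicle controls. Cells: mutant yeast strain deficient in DNA damage repair.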

[4] = NCI Yeast Anticancer Drug Screen. Data for the cln2 rad14 strain (AID 165);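 note: 0% = growth equal to vehicle treated cultures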; conditions: S. cerevisiae cln2 rad14 strain, hits give high values
Outline: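 Compounds are applied to the cln2 rad14 yeast strain, and growth is then compared with that of vehicle-treated cultures to give inhibition.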

[5] = NCI Yeast Anticancer Drug Screen. Data for the bub3 strain (AID 167); conditions: S. cerevisiae bub3 mutant strain, hits give high values
Outline: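 Growth of a checkpoint-deficient yeast mutant is measured after compound exposure. Values represent inhibition relative to vehicle.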

[6] = NCI Yeast Anticancer Drug Screen. Data for the mlh1 rad18 strain (AID 175); conditions: S. cerevisiae mlh1 rad18 strain growth inhibition, hits give high values
Outline: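 Read-out is yeast growth inhibition, calculated against vehicle-only controls. The compound was applied to a strain engineered with DNA damage repair alterations.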

[7] = at 5.0 µM (retest, dose inferred, filed as 0.5)
[8] = at 50.0 µM (retest, dose inferred, filed as 5.0)

| Compound | growth inhibition [1, 7] | growth inhibition [1, 8] | growth inhibition ([1]; at 50.0 µM) | growth inhibition [2, 7] | growth inhibition [2, 8] | growth inhibition ([2]; at 50.0 µM) | growth inhibition [3, 7] | growth inhibition [3, 8] | growth inhibition ([3]; at 50.0 µM) | growth inhibition [4, 7] [%] | growth inhibition [4, 8] | growth inhibition ([4]; at 50.0 µM) | growth inhibition [5, 7] | growth inhibition [5, 8] | growth inhibition ([5]; at 50.0 µM) | growth inhibition [6, 7] [%] | growth inhibition [6, 8] | growth inhibition ([6]; at 50.0 µM) |
| --- | --- | --- | --- | --- | --- | --- | --- | --- | --- | --- | --- | --- | --- | --- | --- | --- | --- | --- |
| COc1cccc2c1S(=O)(=O)C(c1ccccc1)=CC2=O | 45% | 99% (active) | 99.5% (active) | 48% | 99% (active) | 99.2% (active) | 55% | 99% (active) | 99.4% (active) | 12 | 98% (active) | 98.7% (active) | 58% | 97% (active) | 99.7% (active) | 69 | 99% (active) | 99.5% (active) |
| NNc1ccc(Br)cc1 | 83% (active) | 98% (active) | 90.3% (active) | 83% (active) | 98% (active) | 92.2% (active) | 96% (active) | 99% (active) | 92.7% (active) | 47 | 98% (active) | 90.5% (active) | 98% (active) | 96% (active) | 91% (active) | 33 | 100% (active) | 89.7% (active) |
| CCN(CC)c1cc(Nc2c3ccc(Cl)cc3nc3cc(Cl)ccc23)ccc1O | 1% | 4% | 34.5% | -39% | -3% | -11.2% | -3% | -4% | -4.35% | -6 | -3% | 71.7% (active) | -5% | -10% | 0.75% | 0 | -2% | -0.95% |
| c1ccc(COc2cccc3[nH]ccc23)cc1 | -3% | 29% | 74.4% (active) | -3% | 10% | 90.2% (active) | -6% | 5% | 86.6% (active) | -7 | 6% | 88.8% (active) | 3% | 35% | 83.8% (active) | -5 | 25% | 95.5% (active) |
| C=CCOc1ccc(/C=N/NC(N)=S)cc1 | 10% | 83% (active) | 88.3% (active) | 13% | 81% (active) | 87.3% (active) | 15% | 78% (active) | 44% | 6 | 87% (active) | 58.2% | 5% | 91% (active) | 88.1% (active) | 10 | 90% (active) | 52.1% |
| CCS(=O)(=O)/C=C/c1ccncc1 | -3% | 11% | 24.7% | 3% | -1% | 27.9% | -2% | 12% | 6.4% | 1 | 12% | 5.85% | -2% | 2% | 7.9% | 11 | 11% | 20.3% |
| C=CCCCCCCCCC(=O)ON(Cc1ccc(O)c(OC)c1)C(=O)C(F)(F)F | 3% | 73% (active) | 70.7% (active) | -7% | 66% | 84.3% (active) | -8% | 67% | 89.2% (active) | 20 | 61% | 85.5% (active) | -12% | 40% | 90.5% (active) | 7 | 86% (active) | 85.9% (active) |
| COc1ccc(C(c2cc3c(cc2O)OCO3)N2CCCC2)c(OC)c1 (stereo not given) | 10% | 96% (active) | 98.5% (active) | 0% | 97% (active) | 98.2% (active) | 0% | 97% (active) | 98.8% (active) | -15 | 76% (active) | 61.2% | 5% | 99% (active) | 97.8% (active) | -3 | 97% (active) | 96% (active) |
| O=c1c2cc3ccccc3cc2c(=O)n2n1CC=CC2 | 8% | 39% | 74.2% (active) | -1% | 6% | 15.9% | 9% | 18% | 22% | 4 | 10% | 26.8% | 2% | -1% | -0.8% | 25 | 46% | 10.8% |
| O=C1CCCC/C1=C\c1ccc(Br)cc1 | 1% | 96% (active) | 80.2% (active) | -21% | 99% (active) | 86.7% (active) | -28% | 99% (active) | 90.7% (active) | 9 | 95% (active) | 88.3% (active) | -55% | 99% (active) | 89.4% (active) | -17 | 99% (active) | 92.7% (active) |
